High-throughput results deposited in PubChem BioAssay by National Center for Advancing Translational Sciences (NCATS).
Lamin A splicing = qHTS Assay for Modulators of Lamin A Splicing. HeLa LMNA splicing GFP/RFP minigene ratio, 48 h. Potency, µM (top dose mostly 46.1 µM), inactives show at the highest dose ratio change, negative = inhibition, most hits filed as inhibitors. hit rate 0.01% among 200,000; active means well fitted inhibition curve with a large enough effect in the signal ratio, with a control signal flat, not every such curve was filed as active; inconclusive means small, poorly fitted or top-dose-only effect, or effect the other way, or a change in a side signal; the % refers to the signal ratio; further: on the % scale 0 is the no-effect control and ±100 the full control effect
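S3 HeLa cells stably expressing lamin A-EGFP splicing minigene plus DsRed2, 600 cells/well, 48 h compound exposure at 37C. Laser-scanning cytometry; analysed as GFP (500-530 nm)/RFP (575-640 nm) total intensity ratio; 0.5% DMSO vehicle.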
HTT aggregate = qHTS Multiplex Assay to Identify Dual Action Probes in a Cell Model of Huntington: Aggregate Formation (GFP); PC12 HttQ103-GFP aggregates, Acumen cytometry, 40 h; Potency, µM (titrated, usually from 46.1 µM), for inactives: at the highest dose activity change, negative = inhibition, most hits filed as inhibitors; hit rate 1.1% among 220,000; AID 1688, 2009; further: on the % scale 0 is the no-effect control and ±100 the full control effect; nearly all actives have a fitted effect of over 60% in size
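Huntingtin Q103 exon 1–GFP aggregates in induced PC12 cells (100 nM tebufenozide) were quantified by cytometry from lysates, with compounds dosed in titration.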
HTT ATP protect = qHTS Multiplex Assay to Identify Dual Action Probes in a Cell Model of Huntington: Cytoprotection (ATP); PC12 HTT-Q103 induced, cytoprotection, ATP luminescence, 40 h; Potency, µM (highest dose often 56.4 µM), inactives show cytoprotection (ATP increase), actives largely listed as activators; hit rate 0.14% among 230,000; further: % of control where 0% means no effect; nearly all actives have a fitted effect of over 45% in size
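ATP quantification (ATPlite) reports survival of PC12 cells in which tebufenozide, 100 nM final, switches on Htt exon 1 with 103 glutamines linked to GFP; compounds are titrated.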
ALDH1A1 block = qHTS Assay for Inhibitors of Aldehyde Dehydrogenase 1 (ALDH1A1); Purified ALDH1A1, NADH fluorescence, propionaldehyde substrate; Potency, µM (titrated, usually from 75.3 µM), for inactives: at the top dose activity, negative = inhibition, most hits filed as inhibitors; hit rate 7.3% among 220,000; active means well fitted inhibition curve with a large enough effect, not every such curve was filed as active; inconclusive means small, poorly fitted or top-dose-only effect, or another doubt; inactive means no such curve, though single readings can be large or run the other way;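 further: plate controls were no enzyme wells and a reference inhibitor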
HPGD block = qHTS Assay for Inhibitors of HPGD (15-Hydroxyprostaglandin Dehydrogenase); AID 894, 2007; hit rate 4.3% among 150,000; Potency, µM, inactives show top-dose activity change, negative = inhibition, actives largely listed as inhibitors; purified HPGD, NADH fluorescence kinetic, PGE2 substrate; 15-hydroxyprostaglandin dehydrogenase [NAD(+)] (Homo sapiens), P15428; active means well fitted inhibition curve with a large enough effect, not every such curve was filed as active; inconclusive means small, poorly fitted or top-dose-only effect, or another doubt; inactive means no such curve, though single readings can be large or run the other way; further: on the % scale 0 is the no-effect control and ±100 the full control effect
Target sequence (P15428 whole entry, looked up): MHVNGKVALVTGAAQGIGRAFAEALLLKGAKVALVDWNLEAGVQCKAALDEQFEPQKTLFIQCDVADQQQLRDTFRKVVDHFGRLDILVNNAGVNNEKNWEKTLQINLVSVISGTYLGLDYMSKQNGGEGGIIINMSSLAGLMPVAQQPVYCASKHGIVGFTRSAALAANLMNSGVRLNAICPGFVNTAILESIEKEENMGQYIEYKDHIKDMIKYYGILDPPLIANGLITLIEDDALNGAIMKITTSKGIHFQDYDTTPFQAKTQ
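20 nM HPGD preincubated 15 min at room temperature with compound in 50 mM Tris-HCl pH 8, 0.01% Tween 20. Started with 1 mM NAD+ and 30 uM prostaglandin E2; NADH fluorescence (360/450 nm) read 5 times over 30-s intervals, last minus first.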
Starred values were filed as active, the others as inactive; ? = inconclusive; nt = not tested or not shown; [ ] = remark or other dose. Hits are enriched below; roughly 8.8% of the tested compounds scored in any of these assays. Unless noted, the call rests on the fitted dose curve; in most records, active means well fitted curve in the direction sought with a large enough effect; inconclusive means small, poorly fitted or top-dose-only effect, or another doubt; inactive means no such curve, though single readings can be large; an effect the other way counts as inactive or inconclusive. Potency means the concentration at half of the fitted maximal effect.

SMILES | Lamin A splicing | HTT aggregate | HTT ATP protect | ALDH1A1 block | HPGD block
COc1c(C2=CC(=O)N(C)C2=O)c2c(n1C)C(=O)c1ccccc1C2=O | nt | nt | 14µM* | 0% | -6%
c1ccc(CSc2ccc(-c3cccs3)nn2)nc1 | nt | 0.032µM* | -94% | -5% | nt
COC(=O)CC1[C@@]2(C)C[C@]34OC5(C)OC6(C7CC(=O)OC(c8ccoc8)[C@]7(C)CCC6(O5)[C@]13C)C(OC(C)=O)[C@]4(OC(C)=O)C2OC(C)=O (some centres not stated) | -5% | nt | nt | 10% | -2%
C1CCC2(CC1)C1=C(CCCC1)Nc1nnnn12 | 9% | -3% | -5% | 28µM* | 2%
COCCNC(=O)CN(C(=O)CCC(=O)Nc1ccccn1)c1ccccc1F | nt | 0.0045µM* | -17% | 17% | nt
O=C(NCC(c1ccco1)S(=O)(=O)c1ccc(Cl)cc1)c1ccc(C(F)(F)F)cc1 (configuration not stated) | -4%[46 µM] | nt | nt | nt | nt
COc1ccccc1N1CCN(C(=O)c2ccc(CS(=O)(=O)c3ccccc3OC)o2)CC1 | ? | 13% | 8% | 18µM* | -8%
CC(=O)OCC1(C)CN(c2ccccc2)N(C(C)=O)C1=O (configuration not stated) | nt | -8% | -34% | ? | nt
COc1ccc(C(CC(=O)Nc2ccccc2OC)n2cccc2)cc1 (configuration not stated) | ? | ? | 15%[10 µM] | -2% | 25µM*
CCOC(=O)c1nnsc1Nc1ccc(C)c(C)c1 | 9%[46 µM] | ? | -37% | -9% | nt
CC1=C(C(=O)Nc2ccccc2)C(c2cccs2)n2nnnc2N1 (configuration not stated) | -11% | -1% | -15%[10 µM] | 11µM* | -8%
Cc1cc(C)c(O)c(-c2cc(C(=O)Nc3c(C)n(C)n(-c4ccccc4)c3=O)[nH]n2)c1 | nt | -5%[9.22 µM] | 6%[10 µM] | nt | nt
CC(=O)N1CCc2cc(S(=O)(=O)NC(Cc3ccccc3)C(=O)Nc3cc(C)ccn3)ccc21 (configuration not stated) | -2% | 27%[9.22 µM] | -17% | 10µM* | -11%
Cc1cc(OC(=O)c2ccco2)c2c(C)cc(=O)oc2c1 | 7% | -8% | -43% | ? | -12%
CN(C)c1ccc(NC(=O)c2cccc(N3C(=O)CCC3=O)c2)cc1 | ? | 15% | -39% | 19µM* | -12%
O=C(CSCc1ccc(F)cc1)N1CCc2c([nH]c3ccccc23)C1c1ccc(F)cc1 (configuration not stated) | -24%[46 µM] | nt | nt | nt | nt
COc1ccc(OCc2ccc(C(=O)N3CCOCC3)cc2)cc1 | -16% | 20% | 0%[10 µM] | -6% | 7.9µM*
O=C(/C=C\c1ccco1)c1ccc(NC(=O)c2ccco2)cc1 | ? | 5%[9.22 µM] | -3%[10 µM] | ? | nt
CCNC(=O)/C=C1\NC(C)(C)Cc2c1ccc1ccccc21 | -10% | -26% | -10% | -6% | -1%
COCC(=O)N1CCC[C@@]2(CCN(c3ccccn3)C2)C1 | nt | nt | ? | ? | -24%
COc1cc([N+](=O)[O-])ccc1NC(=O)NCc1ccco1 | ? | 8% | -38% | ? | nt
CCn1c(CNC(=O)COc2ccc(C(C)C)cc2)nnc1SCC(=O)Nc1ccc(F)cc1 | -4% | -7% | -21% | 28µM* | -12%
CCOC(=O)N1CCN(C(=O)c2c(N)no[n+]2[O-])CC1 | 9%[9.22 µM] | 22% | -45% | 0% | nt
COc1cccc(N2CCN(S(=O)(=O)c3ccc4[nH]c5c(c4c3)CCCC5)CC2)c1 | 0%[46 µM] | nt | nt | nt | nt
Cn1cccc1CNC(=S)Nc1ccccc1F | ? | -10% | -14% | -3% | nt
SMILES | Lamin A splicing | HTT aggregate | HTT ATP protect | ALDH1A1 block | HPGD block
CO[C@H]1COC(=O)C/C=C\[C@H](C)[C@@H](OC)COC(=O)C/C=C\[C@@H]1C | nt | nt | 16%[10 µM] | 2%[13.5 µM] | nt
O=C(O)C(=O)/C(=C\c1cccc(Cl)c1)c1ccc2ccccc2n1 | ? | -2% | -25% | ? | nt
CC(C)=C[C@H]1[C@@H](C(=O)Oc2ccccc2C(C)C)C1(C)C | nt | nt | -7%[10 µM] | -2%[13.5 µM] | -11%
CN(C)S(=O)(=O)c1ccc(NC(=O)CN2CCCc3ccccc32)cc1 | nt | 18% | nt | 18µM* | nt
c1ccc(COc2ccc(Nc3ncnc4nc[nH]c34)cc2)cc1 | 21% | ? | -72% | -14% | 16µM*
CCOC(=O)c1cc(C#N)c(=S)[nH]c1C | nt | -9% | -6% | 3.5µM* | nt
CCN=C1NN=C(c2ccc(C)cc2)CS1 | 10% | -4% | -11% | 25µM* | 28µM*
NC(=O)c1ccccc1N/C=C/C(=O)c1ccc(F)cc1 | 12% | -17% | -67% | ? | -21%
Cc1cnc(CNc2nc(-c3ccc(C(=O)N(C)C)cc3)nc3ccccc23)cn1 | -4% | nt | -48% | 5% | 14µM*
CN1CCN(C(=O)c2cc(-c3ccco3)on2)CC1 | 6% | 7% | 22% | -5% | 32µM*
CC1=NN(c2ccc(F)cc2)C(=O)C1C(c1cccc(O)c1)c1c(C)[nH]n(-c2ccc(F)cc2)c1=O (configuration not stated) | 7% | 28% | -8% | 8.9µM* | 18µM*
COc1cc(OC)c(NC(=O)CN2CCCN(Cc3ccccc3C)S2(=O)=O)cc1Cl | -3%[46 µM] | nt | nt | nt | nt
Cc1cccc(Cn2cccc2CNS(=O)(=O)c2ccccc2F)c1 | 11%[46 µM] | nt | nt | nt | nt
Cc1cccc(N2N=C(C(=O)Nc3nc(C)cs3)CCC2=O)c1 | 18%[46 µM] | ? | -54% | -4% | nt
O=c1oc2cc(O)ccc2c2oc3cc(O)ccc3c12 | ? | 8% | nt | ? | ?
COC(=O)c1sccc1NC(=O)CSc1ccc(Cl)cc1 | 14% | 12% | 9% | 26% | -2%
CC(C)n1c(=S)[nH]c2c1c(=O)[nH]c(=O)n2C | 10% | 12% | -17% | 2µM* | 8.9µM*
O=C(CSc1nc2ccccc2s1)NC(=O)NCc1ccco1 | -2% | 4% | 10% | 32µM* | 25µM*
CN(Cc1cnccn1)Cc1nc(Cc2ccccc2Cl)no1 | nt | -10%[9.22 µM] | -11%[10 µM] | -6% | nt
COc1ccccc1NC(=O)Cn1c(CCC(=O)O)ccc1-c1ccc(C)cc1 | nt | 4% | -22% | -13% | nt
